# An excerpt weighted towards active compounds, which were near 1.7% of everything screened.
# Neddyl block = inhibitors of human cullin neddylation | inhibition, % at 25 µM | TR-FRET cullin neddylation, biochemical | hit rate 0.58% among 360,000; in the data active = inhibition above about 36%
# SUMO1 PPI mod = modulators of human SUMO1-mediated protein-protein interactions; inhibition, % at 20 µM; hit rate 0.33% among 360,000; P63165; SUMO1 binding to a labelled peptide, TR-FRET, 1 h; in the data active = inhibition above about 37%
# Target sequence (P63165 whole entry, looked up): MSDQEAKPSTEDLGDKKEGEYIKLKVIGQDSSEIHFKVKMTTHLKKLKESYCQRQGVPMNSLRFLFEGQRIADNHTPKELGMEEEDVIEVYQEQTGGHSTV
# Rin1-Abl PPI inh = inhibitors of human Rin1-Abl protein interaction | P00519+Q13671 | TR-FRET Rin1/Abl binding, biochemical | inhibition, % at 7.35 µM | hit rate 0.4% among 360,000; in the data active = inhibition above about 5%, passing the limit was not always enough
# ATG4B inh = blocks human ATG4B protease cleavage of LC3 substrate; Q9Y4P1; ATG4B cleavage of LC3-PLA2, NBD-HPC fluorescence, 1 h; inhibition, % at 8.33 µM; hit rate 0.51% among 340,000; in the data active = inhibition above about 40%
# Target sequence (Q9Y4P1 whole entry, looked up): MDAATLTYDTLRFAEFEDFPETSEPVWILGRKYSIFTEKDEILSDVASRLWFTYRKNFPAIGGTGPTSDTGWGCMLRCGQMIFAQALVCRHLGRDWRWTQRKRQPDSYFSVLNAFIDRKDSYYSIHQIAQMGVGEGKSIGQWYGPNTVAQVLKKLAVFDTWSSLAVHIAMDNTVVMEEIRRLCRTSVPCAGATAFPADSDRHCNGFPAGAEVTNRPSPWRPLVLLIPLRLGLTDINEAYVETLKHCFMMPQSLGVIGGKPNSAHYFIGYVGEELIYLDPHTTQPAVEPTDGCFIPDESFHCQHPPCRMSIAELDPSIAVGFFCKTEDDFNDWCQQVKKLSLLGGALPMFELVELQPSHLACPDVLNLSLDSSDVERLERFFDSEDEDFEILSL
# ATG4B conf = confirmation of human ATG4B inhibitors | shares compounds with ATG4B inh | ATG4B protease fluorescent substrate cleavage assay | inhibition, % at 8.33 µM | hit rate 92% among 320; in the data active = inhibition above about 39%
# PLA2 ctr = inhibits human PLA2, flagging false ATG4B inhibitors; shares compounds with ATG4B inh; purified PLA2, NBD-C6-HPC fluorescence, 45 min; inhibition, % at 8.33 µM; hit rate 66% among 1,600; in the data active = inhibition above about 50%
# Numbers stand for hits; i = inactive; nt = not tested or not shown.
SMILES,Neddyl block,SUMO1 PPI mod,Rin1-Abl PPI inh,ATG4B inh,PLA2 ctr,others
O=C(Nc1ccc2oc(-c3cccnc3)nc2c1)c1ccco1,nt,i,i,i,nt,
O=C(NCc1cccc(C(F)(F)F)c1)N1CCN(S(=O)(=O)c2ccccc2F)CC1,i,i,i,51,i,ATG4B conf=61
Cn1cc(-c2coc3c(C(=O)NCc4ccco4)cccc23)cn1,i,i,i,nt,nt,
Cc1cccc(Oc2ccc(NC(=O)c3ccccc3C(=O)O)cc2)c1C,i,i,i,69.5,69.5,
CCc1nc(N2CCCC(C)C2)c2oc3ccccc3c2n1 (centres undefined),i,i,i,43,52,
CC1CC(=O)c2cn3c(nc2C1)nc1ccccc13 (centres undefined),i,i,i,i,nt,
O=C(/C=C/c1ccccc1)NC(NC(=S)Nc1cc(Cl)ccc1Cl)C(Cl)(Cl)Cl (centres undefined),i,i,i,42,i,
COCC(C)OC(=O)/C(C#N)=C\c1coc2ccc(C)cc2c1=O (centres undefined),i,i,i,62,i,
O=C(CCN1C(=O)/C(=C/c2ccccc2Cl)SC1=S)Nc1ccccc1C(=O)O,i,i,i,58,51,
COc1ccc(C(=O)NNC(=S)NC(=O)c2cccnc2)cc1,i,i,i,i,nt,
CCCCOC(=O)c1ccc(NC(=O)COC(=O)CN2C(=O)NC3(CCCC3)C2=O)cc1,i,i,i,i,nt,
CCN(CC)CCNC(=O)c1ccc(NC2=NC3CS(=O)(=O)CC3S2)cc1 (centres undefined),i,i,i,i,nt,
CN(C)CC1C2CCC(C2)C1O (centres undefined),i,i,i,i,nt,
O=C(COc1ccc(C(=O)c2ccccc2)cc1)NCC1CCCCC1,i,i,i,45.6,i,
COc1ccc(-c2nn(-c3ccccc3)cc2/C=C2/SC(=S)N(CCC(=O)O)C2=O)cc1,i,i,i,i,nt,
Cc1ccc2cc(NC(=O)C3(C)CCN3C(C)C)ccc2n1 (centres undefined),i,i,i,nt,nt,
CC1(C(=O)NCc2ccccc2)CSCC(=O)N1Cc1ccco1 (centres undefined),i,i,nt,nt,nt,
CC(C)(C)c1ccc(OCc2ccc(C(=O)N/N=C3\CC4CC=CC34)cc2)cc1 (centres undefined),i,i,i,48.8,55.6,
O=C1c2ccccc2C(=O)N1c1ncc(Cc2ccc(Cl)cc2)s1,i,i,i,80.4,64.5,
Nc1[nH]c(C(=O)c2ccccc2)c(-c2ccc(Br)cc2)c1C(=O)c1ccc(Br)cc1,i,i,nt,nt,nt,
CCc1ccc(/C=C2\SC(=S)N(CCCC(=O)N(CCO)c3ccccc3)C2=O)cc1,i,i,i,nt,nt,
O=C(CSc1nc2c(c(=O)n1-c1ccc(Cl)cc1)SCC2)N1CCCC1,i,i,i,i,nt,
O=C1C=C(N2CCOCC2)c2ccccc2C1=O,i,40,i,64,i,ATG4B conf=53
CCOc1ccc(OCC)c(NC(=O)CN2CCC(NC(=O)c3cccc(F)c3)CC2)c1,i,i,i,79,76,
CC(=O)NC(c1cc(Cl)c2cccnc2c1O)C(C)C (centres undefined),i,i,i,i,nt,
SMILES,Neddyl block,SUMO1 PPI mod,Rin1-Abl PPI inh,ATG4B inh,PLA2 ctr,others
C#CCOCCOCCOCCNc1nc(N2CCN(C(=O)CCCCCCCCCCNC(=O)[C@H]([C@@H](C)CC)n3cc(CCCCN=C(N)N)nn3)CC2)nc(N2CCN(C(=O)CCCCCCCCCCNC(=O)[C@H](CCCCN)n3cc(C)nn3)CC2)n1,nt,nt,nt,57,i,ATG4B conf=i
C=CCSC1=N/C(=C\c2cc(OCC)c(OC(C)=O)c([N+](=O)[O-])c2)C(=O)S1,i,i,i,89.2,94.0,
CCOC(=O)CCCCCC(=O)Nc1ccc2c(c1)C(=O)N([C@@H](C)CO)C[C@H](C)[C@H](CN(C)C(=O)Nc1ccc(C(F)(F)F)cc1)OCCCC[C@H](C)O2,i,i,i,nt,nt,
COc1cccc(CNC(=O)Cc2ccc(NC3=NC4CS(=O)(=O)CC4S3)cc2)c1 (centres undefined),i,i,i,i,nt,
Cc1cccc(C(=O)Nc2scc(CC(C)C)c2C(=O)O)c1,i,i,i,73,68,
CCc1ccccc1NC(=S)NCCSc1ccc(Cl)cc1,i,i,i,65.9,80.0,
CCOC(=O)[C@]12CCC=C1N(Cc1ccc3c(c1)OCO3)C(=O)[C@H](CC(=O)NCC13CC4CC(CC(C4)C1)C3)C2,i,i,nt,nt,nt,
NC(=O)/C(=C\c1ccccc1)NC(=O)/C=C/c1ccccc1,i,i,i,46,i,ATG4B conf=76
O=C(O)c1cc(NN=C2c3ccccc3-c3ccccc32)ccc1Cl,i,i,i,45,i,ATG4B conf=62
COC(=O)c1ccc(CSc2nc3c(c(=O)n2-c2ccc(Br)cc2)SCC3)o1,i,i,i,64.7,73.5,
CCOC(=O)[C@]12CCCC=C1N(Cc1ccc(Cl)cc1Cl)C(=O)[C@H](CC(=O)NCC13CC4CC(CC(C4)C1)C3)C2,i,i,nt,nt,nt,
O=C(NNc1cc(C(F)(F)F)nc2ccccc12)Nc1cccc(Cl)c1,i,i,i,85.3,84.7,
CN(c1ccc(F)cc1)S(=O)(=O)c1ccc(Cl)c(C(=O)NCC2(N3CCOCC3)CCCCC2)c1,i,i,i,i,nt,
Cc1ccc(NC(=S)NNC(=O)CSc2nc3ccccc3c(=O)n2-c2ccc(C)cc2)cc1,i,i,i,88,93,
Cc1ccc(C)c(NC(=S)NCCSc2ccc(Cl)cc2)c1,i,i,i,i,nt,
N#C/C(=C\c1cccn1S(=O)(=O)c1cccc(C#N)c1)S(=O)(=O)c1ccc(F)cc1,i,i,i,nt,nt,
Cc1ccccc1Nc1nc(Cl)nc(NC(C)(C)C)n1,i,i,i,nt,nt,
COc1cc(OC)cc(-c2nc3ccccc3c(=O)n2OC(=O)c2ccccc2C)c1,i,i,i,45.1,i,ATG4B conf=66.9
O=C(CCCN1C(=O)/C(=C/c2ccccc2Cl)SC1=S)NNC(=O)c1ccccc1,i,i,i,50,i,ATG4B conf=55
O=C(NCc1cccc(Cl)c1)NCc1cccc(Cl)c1,i,i,i,72.6,76.6,
CC(C)c1ccc(NC2CCCN(C(=O)c3cc(C(C)C)[nH]n3)C2)cc1 (centres undefined),i,i,i,43.4,i,ATG4B conf=74.2
O=C(Nc1cccnc1Cl)c1ccc2c(Cl)c3c(nc2c1)CCC3,i,i,i,i,nt,
CCCn1c(C)cc(/C=C(\C#N)C(=O)OCC(=O)Nc2cccc(OC)c2)c1C,i,i,i,i,nt,
Cc1ccc(-n2c(Cc3cccn3C)nnc2SCC(=O)N2CCc3ccccc32)cc1,i,i,i,51.5,i,
CC(C)c1ccc(/C=C/C(=O)N2CCc3ccccc3C2)cc1,i,i,i,58.6,62.9,
SMILES,Neddyl block,SUMO1 PPI mod,Rin1-Abl PPI inh,ATG4B inh,PLA2 ctr,others
Cc1cccc(C)c1NC(=O)C1c2ccccc2OCC(=O)N1CCCN1CCOCC1 (centres undefined),i,i,nt,nt,nt,
Cc1cccc(NS(=O)(=O)c2ccc(C(C)(C)C)cc2)n1,i,i,i,i,nt,
COc1cc(CCc2ccccc2)c(C(=O)O)c(O)c1C/C=C(/C)CCC=C(C)C,i,77,i,85,90,
CC1=C(C(=O)N2CCOCC2)CC(CC(=O)NC2CCCCC2)C(=O)N1Cc1ccc(C(C)(C)C)cc1 (centres undefined),i,i,i,nt,nt,
Cc1ccc(-c2csc(NC(=O)c3cccc(C)c3)c2C(=O)O)cc1,i,i,i,45,52,
S=C(NCc1ccccc1)NCC1COc2ccccc2O1 (centres undefined),i,i,i,52.8,61.1,
O=C(NCc1ccc(Cl)cc1Cl)C1CCN(S(=O)(=O)c2ccc3c(c2)OCCCO3)CC1,i,i,i,42,55,
CC[C@H](C)/C=C/C1=CC2=C(Cl)C(=O)[C@@]3(C)OC(=O)C(C(=O)[C@H](C)[C@@H](C)O)=C3C2=CO1,i,i,i,42,54,

# Bioassay records (PubChem BioAssay)
